In PubChem BioAssay (NCATS):
Inconclusive results are not listed. Entries that show only a call come without a potency. Values without a mark were called inactive. Calls of active or inactive are those of the source. The call rests on the fitted dose curve; in most records, active means well fitted curve in the direction sought with a large enough effect; inconclusive means small, poorly fitted or top-dose-only effect, or another doubt; inactive means no such curve, though single readings can be large; an effect the other way counts as inactive or inconclusive.

What was measured:
[1] = target: Cellular tumor antigen p53 (Homo sapiens) (UniProt P04637); experiment: Primary qHTS for small molecule compounds that upregulate eGFP-tagged delta133p53alpha (in N-terminal) cells. (AID 2060322); details: NCI-H358 eGFP-delta133p53alpha fluorescence, 24 h; activation: active compounds read high; further: nearly all actives have a fitted effect of over 75% in size; further: potency means the concentration at half of the fitted maximal effect; on activation: series mostly up to about 56 µM
Cellular tumor antigen p53 (Homo sapiens), sequence (P04637 whole entry, looked up): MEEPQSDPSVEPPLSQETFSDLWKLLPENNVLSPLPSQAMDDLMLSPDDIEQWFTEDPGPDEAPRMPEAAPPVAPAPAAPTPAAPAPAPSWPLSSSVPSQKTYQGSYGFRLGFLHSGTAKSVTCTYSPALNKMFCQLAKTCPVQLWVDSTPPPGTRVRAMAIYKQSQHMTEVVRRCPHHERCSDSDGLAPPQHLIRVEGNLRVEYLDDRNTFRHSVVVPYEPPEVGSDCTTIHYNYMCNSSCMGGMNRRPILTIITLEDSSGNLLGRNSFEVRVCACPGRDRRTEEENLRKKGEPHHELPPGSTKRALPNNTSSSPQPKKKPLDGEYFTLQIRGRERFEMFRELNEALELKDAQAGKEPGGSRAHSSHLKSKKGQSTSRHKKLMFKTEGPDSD
Summary of the method: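 NCI-H358 cells pre-induced 24 h with 10 ng/ml doxycycline to express N-terminal eGFP-delta133p53alpha, then dosed 24 h at 37C without doxycycline; fixed, Hoechst-stained, GFP intensity by laser scanning cytometry, normalized to DMSO (0%) and 57.5 uM 5-azacytidine (100%).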

[2] = target: Aldehyde dehydrogenase, mitochondrial (Homo sapiens) (UniProt P05091); experiment: qHTS for Inhibitors of the Aldehyde Dehydrogenase Family (ALDH2) Primary screen (AID 2061308); further: nearly all actives have a fitted effect of over 55% in size
[3] = target: Retinaldehyde dehydrogenase 3 (Homo sapiens) (UniProt P47895); experiment: qHTS for Inhibitors of the Aldehyde Dehydrogenase Family (ALDH1A3) Primary screen (AID 2061315)

SMILES | Potency [1] | Potency [2] | Potency [3] | activation [1] [%]
C=C1C(=O)OC2/C=C(\CO)CC/C=C(\C=O)CC(OC(=O)CC(C)C)C12 (stereo not given) | 14.8 µM (active) | inactive | inactive | 
CC[C@@H](C)[C@@H]1OC2(C=C[C@H]1C)C[C@@H]1C[C@H](C/C=C(\C)[C@H](O[C@H]3C[C@H](OC)[C@H](O[C@H]4C[C@H](OC)[C@H](NC(C)=O)[C@H](C)O4)[C@H](C)O3)[C@H](C)/C=C/C=C3\CO[C@H]4[C@H](O)C(C)=C[C@@H](C(=O)O1)[C@@]34O)O2 (stereo not given in full) |  | inactive | inactive | 24.3
CC1OC(OC2C(C)OC(OC3C(O)C(CO)OC(O[C@H]4CC[C@@]5(C)C(CC[C@]6(C)C5CC=C5C7[C@@H](C)[C@H](C)CC[C@]7(C(=O)O)CC[C@]56C(=O)O)C4(C)C)C3O)C(O)C2O)C(O)C(O)C1O (stereo not given in full) |  | inactive | inactive | 3.82
CC1CC(=O)C2C(O)(C1)CC(O)C13OC1c1c(O)cccc1C(=O)C23O (stereo not given) |  | inactive | inactive | -1.53
COc1cc(OC)cc(C(=O)Nc2ccc(Cl)c(-c3nc4ccc(N(C)C)cc4[nH]3)c2)c1 |  | inactive | inactive | -11.5
